The list is not random: actives were taken first. Their share in the collection is about 19%.
BCR signal inh: inhibitors of chronic active B-cell receptor signaling; ABC-DLBCL IkBa-CBG/CBR reporter, luminescence ratio, 4 h; Potency, µM (series often up to 46.1 µM), inactives show at the highest dose activity change, negative = inhibition, most hits filed as inhibitors; hit rate 0.05% among 340,000; AID 493014; active = well fitted inhibition curve with a large enough effect in the signal ratio, with a control signal flat, not every such curve was filed as active; inconclusive = small, poorly fitted or top-dose-only effect, or effect the other way, or a change in a side signal; the % refers to the signal ratio;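 note: potency is the fitted concentration of half-maximal effect; plate controls were basal doxycycline-induced cells for no effect and cells given 10 µM MG132 for full effect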
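Compounds up to 46 uM were incubated four hours with TMD8 cells whose green CBG68 luciferase is fused to IkappaBalpha; red CBR luminescence normalised the signal, and concentration-effect curves were fitted to fusion, red and ratio data.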
IL1B secr inh: blocks inflammasome-driven IL-1 beta release; activity change, % at 57.5 µM; hit rate 4.7% among 360,000; THP-1 LPS/ATP IL-1B secretion, AlphaLISA, 16 h; active compounds read low; in the data active = activity change below about -50%; inconclusive = mostly about -30% to -49%; note: % is set by controls: 0 for no effect and ±100 for the full control effect
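Secreted IL-1B measured by AlphaLISA bead assay after 16 h compound exposure of THP-1 cells; compounds (final up to 57.5 uM) added 1 h before LPS (250 ng/mL) and ATP (1.25 mM) stimulation; lower signal means less secretion.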
MCF10A rerep: inducers of DNA re-replication in MCF 10A breast cells; MCF 10A DNA re-replication, Hoechst nuclear intensity, 48 h; Potency, µM (series often up to 46.1 µM), for the others: at the highest dose activity, positive = re-replication, hits mostly activators; hit rate 2.9% among 350,000; AID 624296; note: potency is the fitted concentration of half-maximal effect; % of control where 0% means no effect; nearly all actives have a fitted effect of over 50% in size
SW480 rerep: inducers of DNA re-replication in SW480 colon cancer cells | SW480 DNA re-replication, Hoechst DNA content imaging, 48 h | hit rate 1.8% among 340,000 | Potency, µM (series often up to 46.1 µM), without a hit: at the highest dose re-replication activation, hits mostly activators | AID 624297; note: potency is the fitted concentration of half-maximal effect; % of control where 0% means no effect; nearly all actives have a fitted effect of over 55% in size
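Quantitative HTS format with DMSO vehicle controls; 48 hr drug incubation at 37 C, then 40 min Hoechst staining and scanning imager measurement at 405 nm excitation.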
TDP1 cell noCPT: qHTS for Inhibitors of human tyrosyl-DNA phosphodiesterase 1 (TDP1): qHTS in cells in absence of CPT; DT40 Tdp1-/- hTDP1 cells, no CPT, ATP luminescence, 48 h; Potency, µM (series often up to 46.2 µM), for inactives: at the top dose activity change, negative = growth inhibition, most hits filed as inhibitors; hit rate 15% among 420,000; AID 686978, 2013; note: potency is the fitted concentration of half-maximal effect; % is set by controls: 0 for no effect and ±100 for the full control effect; nearly all actives have a fitted effect of over 55% in size
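Chicken DT40 Tdp1-/- cells complemented with human TDP1, screened without camptothecin (DMSO vehicle only), 400 cells/well. Compounds pin-transferred, cells incubated at 37 °C for at least 48 hr. Growth read as ATP-dependent luminescence (CellTiter-Glo, 30 min at RT).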
TDP1 cell CPT: growth inhibition of DT40 Tdp1-/-;hTDP1 cells with camptothecin (screen for TDP1 inhibitors). hit rate 12% among 420,000. AID 686979. chicken DT40 Tdp1-/-;hTDP1 cells + 20 nM CPT, ATP luminescence, 48 h. Potency, µM (titrated, usually from 46.2 µM), for inactives: at the top dose activity change, negative = growth inhibition, actives largely listed as inhibitors; note: potency is the fitted concentration of half-maximal effect; % is set by controls: 0 for no effect and ±100 for the full control effect; nearly all actives have a fitted effect of over 55% in size
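Chicken DT40 Tdp1-/- cells complemented with human TDP1, 400 cells/well, exposed to compounds plus 20 nM camptothecin for at least 48 h at 37 C; viability read as ATP content by CellTiter-Glo luminescence.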
* = called active by the depositor; ? = inconclusive; · = no result shown; [ ] = another dose, or the depositor's remark. Unless noted, calls come from the whole dose curve; as a rule, active = well fitted curve in the direction sought with a large enough effect; inconclusive = small, poorly fitted or top-dose-only effect, or another doubt; inactive = no such curve, though single readings can be large; an effect the other way counts as inactive or inconclusive.

SMILES	BCR signal inh	IL1B secr inh	MCF10A rerep	SW480 rerep	TDP1 cell noCPT	TDP1 cell CPT
O=C1C=C(NCc2ccc3c(c2)OCO3)CC(c2ccccc2)C1 (configuration not stated)	-3.6%	2.1	?	?	18.4µM*	?
Cc1occc1C(=O)N=Nc1c(O)n(C)c2ccccc12	-2.9%	-1.2	-2.6%	?	?	-10.7%
CC(C)COc1ccc(C(=O)Nc2cc3nn(-c4ccccc4)nc3cc2Cl)cc1	·	·	·	·	-1.0%	0.6%
O=c1[nH]c(=O)n(Cc2ccccc2)c2c1C(C(F)(F)F)(C(F)(F)F)N=C(c1ccco1)N2	-8.9%	-16.0	6.4%	-4.5%	?	?
CCOC(=O)CNC(=O)c1cc2c(=O)oc3ccccc3c2s1	·	·	·	·	-4.5%	-1.6%
COc1ccc(/C=C2/NC(=O)N(Cc3ccccc3F)C2=O)cc1OC	12.7%	6.9	-2.4%	-3.7%	?	?
Cc1ccc2oc(=O)c(/C=C(\O)c3ccco3)nc2c1	?	·	?	-6.5%	-23.7%	3.0%
CC(C)NC(=O)c1ccc(Cn2c(=O)c3cccn3c3cccnc32)cc1	·	·	·	·	?	3.8%
Cc1cccc(CNC(=O)c2cc3cc(S(=O)(=O)N4CCCCC4)ccc3n2C)c1	·	·	·	·	18.4µM*	?
Cc1ccc(-n2c(-c3ccco3)nc3c(cnn3-c3ccc(C)cc3)c2=O)cc1	-7.2%	15.1	?	-2.3%	4.11µM*	?
COc1cc(CN(C(=O)c2ccc(C)cc2)c2ccccn2)cc(OC)c1OC	·	·	·	·	20.6µM*	18.4µM*
Clc1ccc(CN2CCN(c3ncccn3)CC2)c(Cl)c1	3.6%	-12.1	23.1µM*	?	2.3%	-4.4%
Cn1c(SCc2ccc(F)cc2)nc2ccc(C(=O)NCc3cccc(Cl)c3)cc21	·	·	·	·	?	16.4µM*
CC1(C(=O)NS(=O)(=O)c2ccc(C#N)cc2)CCN1C(=O)CC1CCCCC1 (configuration not stated)	·	40.4	·	·	-9.4%	-10.1%
O=C(c1ccccc1)C1CC1c1ccccc1 (configuration not stated)	·	-29.8	·	·	?	?
COc1cc(C(C)=O)ccc1OCC(O)CN1CCN(c2ccccc2)CC1 (configuration not stated)	-2.4%	-15.5	?	-3.0%	-0.2%	-10.2%
Cc1ccc(OCCOC(=O)c2c(-c3ccccc3)noc2C)cc1	17.1%	2.4	?	98.6%	?	?
COc1cc(OC)cc(C(=O)N[C@H](C(=O)NCc2ccc(F)cc2)C(C)C)c1	1.8%	52.5	2.1%	-1.5%	?	-4.8%
COc1c(F)c(F)c(C(=O)Nc2ccc3oc(-c4ccncc4)nc3c2)c(F)c1F	9.7%	0.0	0.2%	-1.0%	-18.1%	-9.5%
O=C(COc1ccc(S(=O)(=O)N2CCOCC2)cc1)NC1CCCCC1	0.4%	22.7	?	-7.4%	-24.3%	-3.6%
COc1ccc(C(=O)NC2=NCCS2)cc1S(=O)(=O)N1CCOCC1	·	10.6	·	·	5.0%	6.3%
CCOC(=O)c1ccc(NC(=O)C2=C(C)Nc3nc(SCc4ccc(Cl)cc4)nn3C2c2ccc(C)cc2)cc1 (configuration not stated)	·	·	·	·	-3.2%	-15.2%
CC1(c2ccccc2Cl)NC(=O)N(CC(=O)N2c3ccccc3NC(=O)C2(C)C)C1=O (configuration not stated)	2.3%	-11.3	-5.1%	3.2%	-20.9%	-9.3%
Nc1ccc(NC(=O)c2ccccc2)c2c1C(=O)c1ccccc1C2=O	13.4%	17.7	1.1%	-1.4%	16.4µM*	13µM*
O=C(Nc1ccccc1N1CCOCC1)c1ccc(Br)o1	-0.5%	-10.0	?	-3.7%	23.1µM*	20.6µM*
SMILES	BCR signal inh	IL1B secr inh	MCF10A rerep	SW480 rerep	TDP1 cell noCPT	TDP1 cell CPT
CCOC(=O)c1ccc(CN(Cc2ccc(F)cc2)S(=O)(=O)c2ccc(F)cc2)cc1	11.8%	·	·	·	?	-14.9%
CCC(=O)N1CCN(c2cc3c(cc2F)c(=O)c(C(=O)O)cn3CC)CC1	·	6.4	-2.0%	2.9%	-12.0%	-13.5%
COc1c(-c2coc3cc4c(cc3c2=O)CC(OC(C)=O)C(C)(C)O4)ccc2c1C=CC(C)(C)O2 (configuration not stated)	·	·	·	·	0.92µM*	1.3µM*
Cc1cccc(C(=O)N2CCc3cc(CNC(=O)c4ccc(Br)o4)ccc32)c1	-3.1%	·	·	·	?	18.4µM*
CCc1cccc(NS(=O)(=O)c2ccc(-n3cccn3)cc2)c1	1.8%	-11.1	8.7%	?	20.6µM*	16.4µM*
Oc1ccc(Cl)c(CN2CCN(c3ncc(Cc4ccccc4)cn3)CC2)c1	·	1.8	·	·	18.4µM*	?
CCCN(C(=O)c1cnccn1)c1c(N)n(Cc2ccccc2)c(=O)[nH]c1=O	0.1%	0.0	-0.7%	-4.7%	16.2%	1.3%
Cc1ccccc1Cc1c(C)nc2nc(SCC(=O)NC(C)c3ccccc3)nn2c1C (configuration not stated)	·	·	·	·	?	16.4µM*
Oc1ccc(/C=N/N(Cc2ccccc2)c2ccccc2)c(O)c1O	4.4%	?	3.7%	?	18.4µM*	25.9µM*
CC1(C)CC(=O)C(=Cc2cn(-c3ccccc3)nc2-c2ccc(Cl)cc2)C(=O)C1	?	0.0	?	-2.3%[9.22 µM]	20.6µM*	9.2µM*
COc1ccc(C2(CO)OC(CO)C(O)C2O)cc1 (configuration not stated)	·	29.7	1.3%	11.5%	?	?
CCCCNCCCOc1cc(Cl)ccc1Cl	-0.9%	?	21.0%	-0.4%	?	?
O=C(O)/C=C/C(=O)Nc1ccccc1C(=O)OCC(=O)c1ccc2c(c1)OCCO2	?	-74.6*	?	18.5%	7.3%	-8.2%
Cc1nc(C#N)c(N/N=C/c2c(F)cccc2Cl)o1	0.5%	-22.9	-2.4%	-2.0%	?	-6.9%

Screening results deposited in PubChem by National Center for Advancing Translational Sciences (NCATS).
